Results taken from PubChem BioAssay (NCATS).
Records with an inconclusive call do not appear. Where a call stands in place of a potency, no number is given. The source made the active and inactive calls. The call rests on the fitted dose curve; in most records, active means well fitted inhibition curve with a large enough effect; inconclusive means small, poorly fitted or top-dose-only effect; inactive means flat fitted curve, though single readings scatter.

The compounds below were run on CP217 (assay: qHTS profiling for inhibitors of Plasmodium falciparum proliferation (AID 504749; further: nearly all actives have a fitted effect of over 60% in size)). Settings: P. falciparum in erythrocytes, SYBR Green DNA, 72 h; series mostly up to 28.7 µM.
Procedure, shortened: (§1)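 Infected RBCs, 0.3% parasitemia/2.5% Hct final; cpd 72 h, 37 C, 5% CO2; lysis buffer with saponin/triton/SYBR Green I, o/n RT dark; FI 485/535; norm. to artemisinin (0.29 uM) and DMSO.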
In the case of `CC(C)[C@@H](N)C(=O)O`, the Potency is reported as “inactive”. For `C[C@H]1O[C@@H](O[C@H]2[C@@H](O)C[C@H](O[C@H]3[C@@H](O)C[C@H](O[C@H]4CC[C@@]5(C)[C@H](CC[C@@H]6[C@@H]5C[C@@H](O)[C@]5(C)[C@@H](C7=CC(=O)OC7)CC[C@]65O)C4)O[C@@H]3C)O[C@@H]2C)C[C@H](O)[C@@H]1O`, the Potency was “inactive”. For `CC(=O)NCCCS(=O)(=O)O`, the Potency was “inactive”. `C=Cc1ccc(S(=O)(=O)O)cc1` was tested, and the Potency was “inactive”. In the case of `CO`, the Potency is reported as “inactive”. For `O=C1[O][Bi][O]c2ccccc21`, the Potency was “inactive”. `O=P(O)(O)CP(=O)(O)O` was tested, and the Potency was “inactive”. For `O=C1c2ccccc2C(=O)C1c1ccc(F)cc1`, the Potency was “inactive”. `CCOc1ccc(NC(=S)Nc2ccc(OCC)cc2)cc1` was tested, and the Potency was “inactive”. With `O=C(O)c1ccc(NC(=O)[C@H](Cc2ccc(O)cc2)NC(=O)c2ccccc2)cc1` the Potency was “inactive”. With `COc1cc2c(cc1OC)[C@@H](Cc1cc(OC)c(OC)c(OC)c1)[N+](C)(CCCOC(=O)CC/C=C/CCC(=O)OCCC[N+]1(C)CCc3cc(OC)c(OC)cc3[C@H]1Cc1cc(OC)c(OC)c(OC)c1)CC2` (stereo partly drawn) the Potency was “inactive”. In the case of `F[Si-2](F)(F)(F)(F)F`, the Potency is reported as “inactive”. With `CC(C)CCC[C@@H](C)[C@H]1CC[C@H]2[C@@H]3CC=C4C[C@@H](O)CC[C@]4(C)[C@H]3CC[C@]12C` the Potency was “inactive”. In the case of `N[C@H](CC(=O)O)C(=O)O`, the Potency is reported as “inactive”. In the case of `Cc1c(Cl)cccc1Nc1ncccc1C(=O)O`, the Potency is reported as “inactive”. In the case of `O=C(O)CCC/C=C\C[C@@H]1[C@@H](/C=C/[C@@H](O)COc2cccc(C(F)(F)F)c2)[C@H](O)C[C@@H]1O`, the Potency is reported as “inactive”. With `CN1C(=O)OC(C)(C)C1=O` the Potency was “inactive”. With `CCCCCCCCCCCC(=O)OCC(O)CO` (stereo not drawn) the Potency was “inactive”. With `O=C(O)[C@H]1C(=CCO)O[C@H]2CC(=O)N12` the Potency was “inactive”. In the case of `O=P(O)(O)O`, the Potency is reported as “inactive”. In the case of `CC(=O)Nc1ccc(OC(=O)c2ccccc2O)cc1`, the Potency is reported as “inactive”. `CC1=CC(=O)NS(=O)(=O)O1` was tested, and the Potency was “inactive”. In the case of `COC(=O)C(CN)c1c[nH]c2ccc(OC)cc12` (stereo not drawn), the Potency is reported as “inactive”. In the case of `CCOC(=O)[C@@H](N)CS`, the Potency is reported as “inactive”. `CCCCCCOC(=O)c1cccnc1` was tested, and the Potency was “inactive”. With `CCN(CC)CCOc1ccccc1OC` the Potency was “inactive”. With `CO/N=C(/C(=O)N[C@@H]1C(=O)N2C(C(=O)O)=C(COC(N)=O)CS[C@H]12)c1ccco1` the Potency was “inactive”. In the case of `ClC(Cl)Cl`, the Potency is reported as “inactive”. `Nc1ncnc2c1ncn2[C@H]1CC[C@@H](CO)O1` was tested, and the Potency was “inactive”. For `CC1CCCCN1CCCOC(=O)c1ccccc1` (stereo not drawn), the Potency was “inactive”. With `CC(=O)[C@H]1CC[C@H]2[C@@H]3C=CC4=CC(=O)CC[C@@]4(C)[C@H]3CC[C@]12C` the Potency was “inactive”. `CC/C=C\C/C=C\C/C=C\CCCCCCCC(=O)O` was tested, and the Potency was “inactive”. `CCCCCCCCCCCCCCCCCCCCCC(=O)Nc1ccn([C@@H]2O[C@H](CO)[C@@H](O)[C@@H]2O)c(=O)n1` was tested, and the Potency was “inactive”. With `CN(Cc1ccccc1)Cc1ccccc1` the Potency was “inactive”. In the case of `CCCc1ccc(C(=O)O)cc1`, the Potency is reported as “inactive”. For `C=CC(=O)O`, the Potency was “inactive”. In the case of `O=C(NNCNNC(=O)c1ccncc1)c1ccncc1`, the Potency is reported as “inactive”. With `CN(C)c1ccc(C(=C2C=CC(=[N+](C)C)C=C2)c2c(O)c(S(=O)(=O)[O-])cc3cc(S(=O)(=O)O)ccc23)cc1` the Potency was “inactive”. With `CC(C)(CO)[C@@H](O)C(=O)NCCC(=O)NCCSSCCNC(=O)CCNC(=O)[C@H](O)C(C)(C)CO` the Potency was “inactive”.

What follows are compounds tested on CP237 in the same assay as above. Settings: P. falciparum in erythrocytes, SYBR Green DNA, 72 h; series mostly up to 28.7 µM.
Procedure, shortened: as §1
`CC(C)[C@@H](N)C(=O)O` was tested, and the Potency was “inactive”. For `C[C@H]1O[C@@H](O[C@H]2[C@@H](O)C[C@H](O[C@H]3[C@@H](O)C[C@H](O[C@H]4CC[C@@]5(C)[C@H](CC[C@@H]6[C@@H]5C[C@@H](O)[C@]5(C)[C@@H](C7=CC(=O)OC7)CC[C@]65O)C4)O[C@@H]3C)O[C@@H]2C)C[C@H](O)[C@@H]1O`, the Potency was “inactive”. In the case of `CC(=O)NCCCS(=O)(=O)O`, the Potency is reported as “inactive”. In the case of `C=Cc1ccc(S(=O)(=O)O)cc1`, the Potency is reported as “inactive”. `CO` was tested, and the Potency was “inactive”. With `O=C1[O][Bi][O]c2ccccc21` the Potency was “inactive”. With `O=P(O)(O)CP(=O)(O)O` the Potency was “inactive”. With `O=C1c2ccccc2C(=O)C1c1ccc(F)cc1` the Potency was “inactive”. With `CCOc1ccc(NC(=S)Nc2ccc(OCC)cc2)cc1` the Potency was “inactive”. In the case of `O=C(O)c1ccc(NC(=O)[C@H](Cc2ccc(O)cc2)NC(=O)c2ccccc2)cc1`, the Potency is reported as “inactive”. `COc1cc2c(cc1OC)[C@@H](Cc1cc(OC)c(OC)c(OC)c1)[N+](C)(CCCOC(=O)CC/C=C/CCC(=O)OCCC[N+]1(C)CCc3cc(OC)c(OC)cc3[C@H]1Cc1cc(OC)c(OC)c(OC)c1)CC2` (stereo partly drawn) was tested, and the Potency was “inactive”. `F[Si-2](F)(F)(F)(F)F` was tested, and the Potency was “inactive”. For `CC(C)CCC[C@@H](C)[C@H]1CC[C@H]2[C@@H]3CC=C4C[C@@H](O)CC[C@]4(C)[C@H]3CC[C@]12C`, the Potency was “inactive”. In the case of `N[C@H](CC(=O)O)C(=O)O`, the Potency is reported as “inactive”. With `Cc1c(Cl)cccc1Nc1ncccc1C(=O)O` the Potency was “inactive”. With `O=C(O)CCC/C=C\C[C@@H]1[C@@H](/C=C/[C@@H](O)COc2cccc(C(F)(F)F)c2)[C@H](O)C[C@@H]1O` the Potency was “inactive”. `CN1C(=O)OC(C)(C)C1=O` was tested, and the Potency was “inactive”. `CCCCCCCCCCCC(=O)OCC(O)CO` (stereo not drawn) was tested, and the Potency was “inactive”. For `O=C(O)[C@H]1C(=CCO)O[C@H]2CC(=O)N12`, the Potency was “inactive”. For `O=P(O)(O)O`, the Potency was “inactive”. With `CC(=O)Nc1ccc(OC(=O)c2ccccc2O)cc1` the Potency was “inactive”. For `CC1=CC(=O)NS(=O)(=O)O1`, the Potency was “inactive”. With `COC(=O)C(CN)c1c[nH]c2ccc(OC)cc12` (stereo not drawn) the Potency was “inactive”. For `CCOC(=O)[C@@H](N)CS`, the Potency was “inactive”. `CCCCCCOC(=O)c1cccnc1` was tested, and the Potency was “inactive”. In the case of `CCN(CC)CCOc1ccccc1OC`, the Potency is reported as “inactive”. In the case of `CO/N=C(/C(=O)N[C@@H]1C(=O)N2C(C(=O)O)=C(COC(N)=O)CS[C@H]12)c1ccco1`, the Potency is reported as “inactive”. `ClC(Cl)Cl` was tested, and the Potency was “inactive”. With `Nc1ncnc2c1ncn2[C@H]1CC[C@@H](CO)O1` the Potency was “inactive”. In the case of `CC1CCCCN1CCCOC(=O)c1ccccc1` (stereo not drawn), the Potency is reported as “inactive”. In the case of `CC(=O)[C@H]1CC[C@H]2[C@@H]3C=CC4=CC(=O)CC[C@@]4(C)[C@H]3CC[C@]12C`, the Potency is reported as “inactive”. In the case of `CC/C=C\C/C=C\C/C=C\CCCCCCCC(=O)O`, the Potency is reported as “inactive”. With `CCCCCCCCCCCCCCCCCCCCCC(=O)Nc1ccn([C@@H]2O[C@H](CO)[C@@H](O)[C@@H]2O)c(=O)n1` the Potency was “inactive”. For `CN(Cc1ccccc1)Cc1ccccc1`, the Potency was “inactive”. In the case of `CCCc1ccc(C(=O)O)cc1`, the Potency is reported as “inactive”. For `C=CC(=O)O`, the Potency was “inactive”. `O=C(NNCNNC(=O)c1ccncc1)c1ccncc1` was tested, and the Potency was “inactive”. With `CN(C)c1ccc(C(=C2C=CC(=[N+](C)C)C=C2)c2c(O)c(S(=O)(=O)[O-])cc3cc(S(=O)(=O)O)ccc23)cc1` the Potency was “inactive”. `CC(C)(CO)[C@@H](O)C(=O)NCCC(=O)NCCSSCCNC(=O)CCNC(=O)[C@H](O)C(C)(C)CO` was tested, and the Potency was “inactive”.
